About 17,000 (4.7%) of roughly 360,000 compounds were called active. Roughly 5% stayed inconclusive and do not appear here. This excerpt belongs to a sample that is enriched for actives. Unmarked numbers belong to inactive results. Rule as the data show it: active = activity change below about -50%; inconclusive = mostly about -30% to -49%; inactive = weaker than that.
% is scaled to controls: 0 for no effect and ±100 for the full control effect.

A short description of this experiment: qHTS for Inhibitors of Inflammasome Signaling: IL-1-beta AlphaLISA Primary Screen. As to conditions: THP-1 LPS/ATP IL-1B secretion, 16 h; at 57.5 µM, stronger effect = lower value. An outline of the steps: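 Secreted IL-1B measured by AlphaLISA bead assay after 16 h compound exposure of THP-1 cells; compounds (final up to 57.5 uM) added 1 h before LPS (250 ng/mL) and ATP (1.25 mM) stimulation; lower signal means less secretion.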
Take `CCOc1ccc2nc(C(=O)N3CCCC(C)C3)sc2c1` (stereo unspecified): the activity change was -10.2%.
Regarding `c1cc(-c2ccc3[nH]ccc3c2)n2ccnc2c1`, the activity change was 10.3%.
To `O=S1(=O)CSCS(=O)(=O)C1` belongs -18.2%.
With `Cc1cc(Nc2ccc(N3CCOCC3)cc2)c2cccc(C)c2n1` the figure was -91.7% (active); with `CC(/C=N/NC(=O)c1cc(-c2ccc3ccccc3c2)n[nH]1)=C\c1ccco1`, -29.4%; with `CN1OC[C@@H]2CN(S(=O)(=O)c3cccc4ccccc34)[C@H](c3ccc(N4CCCCC4)cc3)C[C@@H]21`, -6.93%.
To `CCN(CC(=O)Nc1c(F)cccc1F)C(=O)c1ccc(S(=O)(=O)N2CCCCC2)cc1` belongs -1.87%.
In the case of `CN(C(=O)CN1C(=O)S/C(=C\c2ccccc2F)C1=O)C1CCS(=O)(=O)C1` (stereo unspecified), the activity change was -16.9%.
With `CC(=O)Nc1ccc(C(=O)/C=C/c2ccc[nH]2)cc1` the figure was -9.5%; with `CCOc1ccc(CCN2C(=O)c3cccnc3C2=O)cc1OCC`, -0.139%.
With `CCn1cc(CN2CCC(C(=O)Nc3cccc(-c4cccc(Cl)c4)c3)CC2)c(C)n1` the figure was -53.4% (active); with `Cc1cc(C)c(C2C3=C(Nc4c2c(C)nn4-c2ccccn2)c2ccccc2C3=O)c(C)c1` (stereo unspecified), -68.9% (active); with `Cc1cc(C(=O)COc2ccccc2Cl)c(C)n1C1CC1`, 0%.
Take `Cc1cccc(C)c1NC(=S)N1CCCCCC1`: the activity change was 5.87%.
For `Cc1ccc(-c2ccnc3nc(Sc4ncc(C(F)(F)F)cc4Cl)nn23)cc1`, the activity change was -65.2% (active).
Regarding `O=C(NCc1nnc(SCC(=O)N2CCCCCC2)o1)c1ccc(F)cc1`, the activity change was 22.8%.
With `Cc1nn(-c2ccccc2)c(Cl)c1/C=C/C(=O)c1ccc(O)cc1` the figure was -94.5% (active).
With `Nc1c(Cl)cc(-c2csc(N3CCCC3c3nc4cc(Cl)c(Cl)cc4n3CCOCCO)n2)cc1Cl` (stereo unspecified), the activity change was -4.36%.
`O=C(Nc1ccccc1C(=O)Nc1ccncc1)c1ccc([N+](=O)[O-])cc1`: the activity change is -6.48%.
With `COc1ccc(OC)c(NC(=O)c2cc(-c3cc(F)ccc3OCC3CCCO3)n[nH]2)c1` (stereo unspecified) the figure was 0%; with `COc1cc(OC)cc(C(=O)NCCCn2ccnc2)c1`, 20.1%.
Regarding `CC(=O)C[C@@H]1OC[C@H](CO)N1S(=O)(=O)c1ccc(C)cc1`, the activity change is 5.63%.
`COc1ccc(C2=Nc3ccccc3NC(=O)C2N(C(=O)c2cc3ccccc3[nH]2)c2ccccc2)cc1` (stereo unspecified): the activity change was 16.6%.
Consider `CC1C(=O)N(Cc2cn(Cc3ccco3)nn2)CCS(=O)(=O)N1Cc1ccc(-c2cccc(CO)c2)cc1` (stereo unspecified), for which the activity change is -17.1%.
To `CCc1c(N=O)c(-c2ccccc2)n(O)[n+]1[O-]` belongs -4.78%; to `C[C@H]1CN([C@@H](C)CO)S(=O)(=O)c2ccc(-c3cccc(F)c3)cc2O[C@@H]1CN(C)C`, -2.69%.

The values above are taken from PubChem BioAssay AID743279 (National Center for Advancing Translational Sciences (NCATS), 2014).
